Measurements as given in PubChem BioAssay (NCI).
“And” between values parts separate entries of the source, which are not always exact repeats. Equal values may be shown once. Compounds without any hit were thinned out: in the full panel of roughly 79,000, 15% have a hit. Some compounds were tested as several samples or in several runs, with calls that do not always agree. The source made the active and inactive calls. Cut-off read from the data, not from the text of the source: active = growth inhibition above about 70%; inactive = the rest.

Test: NCI Yeast Anticancer Drug Screen. Data for the cln2 rad14 strain (AID 165);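 note: 0% = growth equal to vehicle treated cultures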
Conditions: S. cerevisiae cln2 rad14 strain, stronger effect = higher value
Description: Growth inhibition of yeast strains with defined genetic alterations is measured as a screen for potential anti-cancer activity. Selected strains with alterations in DNA damage repair or cell cycle control were exposed to compounds and growth inhibition was measured relative to vehicle treated controls. The strain used in this assay is cln2 rad14

[1] = at 5.0 µM (retest, dose inferred, filed as 0.5)
[2] = at 50.0 µM (retest, dose inferred, filed as 5.0)

Compound | growth inhibition [1] | growth inhibition [2] | growth inhibition (at 50.0 µM)
Nc1c([N+](=O)[O-])cc2c3c(cccc13)CC2 | -16% (inactive) | 20% (inactive) | 21.5% (inactive)
O=C1C=CC(=O)N1c1ccc(Br)cc1Cl | 73% (active) | 100% (active) | –
Cc1cccc(N2CCN(C(=O)/C(=C/c3ccccc3)NC(=O)c3ccccc3)CC2)c1 | -5% (inactive) | 35% (inactive) | -12.5% (inactive)
CN(NC(=O)/C(=C/C=C/c1ccccc1)NC(=O)c1ccccc1)C1=C(Cl)C(=O)[N+](c2ccccc2)=CC1 | 30% (inactive) | 35% (inactive) | 15.8% (inactive)
Cc1ccc(C(C)C)c(C(=C2C=CC(=[N+](C)C)C=C2)c2c(C(C)C)ccc(C)c2O)c1O | 51% (inactive) | 94% (active) | 95.2% (active)
c1ccc2cc(OCC3CO3)c(OCC3CO3)cc2c1 (stereo unspecified) | 14% (inactive) | 63% (inactive) | 60.7% (inactive)
CCCCCCCCCCCCCCCCCN | 16% (inactive) | 90% (active) | 6.8% (inactive) and 37% (inactive)
[Cl][Pt+2][Cl].[NH-]CC1(C[NH-])CCCCC1 | 43% (inactive) | 100% (active) | 69.5% (inactive)
Cc1cnc(/C=N\NC(N)=S)c2cccc(N)c12 | -8% (inactive) and 9% (inactive) | 66% (inactive) and -55% (inactive) | 42.1% (inactive) and 70% (active)
COc1ccc2nc3cccc([N+](=O)[O-])c3c(NCCCO)c2c1 | 99% (active) | 99% (active) | 89.4% (active)
O=C(O)[C@H]1[C@@H](C2CCCCC2)O[C@@H](C2CCCCC2)O[C@H]1C(F)(F)F | -11% (inactive) | -8% (inactive) | 87.3% (active)
O=Cc1ccccc1B(O)O | -52% (inactive) | 94% (active) | 96.5% (active)
S=c1[nH]nc(Cc2ccccc2)c(=S)[nH]1 | 45% (inactive) | 67% (inactive) | 39.4% (inactive)
c1cc(Nc2ccc3c(c2)OCO3)c2cc(C3CCCCC3)ccc2n1 | 40% (inactive) | 46% (inactive) | 98.7% (active)
